Some of the results follow. Inconclusive results are not listed. Active and inactive are the calls of the source. Calls follow the shape of the dose curve; as a rule, active = well fitted inhibition curve with a large enough effect; inconclusive = small, poorly fitted or top-dose-only effect; inactive = no such curve, though single readings can be large or run the other way.

The source of these data is PubChem BioAssay AID743195 (National Center for Advancing Translational Sciences (NCATS), 2013).

Aldehyde dehydrogenase 1A1 (Homo sapiens), sequence (P00352 whole entry, looked up): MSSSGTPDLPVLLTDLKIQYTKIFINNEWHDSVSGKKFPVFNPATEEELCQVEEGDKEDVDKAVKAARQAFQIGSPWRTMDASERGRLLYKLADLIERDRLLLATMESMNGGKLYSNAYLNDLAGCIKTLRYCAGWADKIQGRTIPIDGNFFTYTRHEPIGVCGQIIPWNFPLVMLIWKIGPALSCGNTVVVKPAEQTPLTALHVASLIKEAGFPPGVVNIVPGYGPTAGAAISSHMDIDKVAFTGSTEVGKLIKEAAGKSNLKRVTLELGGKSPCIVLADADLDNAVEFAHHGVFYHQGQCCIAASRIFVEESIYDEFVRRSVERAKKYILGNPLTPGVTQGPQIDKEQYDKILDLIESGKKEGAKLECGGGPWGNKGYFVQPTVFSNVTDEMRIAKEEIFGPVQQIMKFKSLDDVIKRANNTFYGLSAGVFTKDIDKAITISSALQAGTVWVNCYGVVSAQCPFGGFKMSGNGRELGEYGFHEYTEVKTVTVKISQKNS

The assay addresses Aldehyde dehydrogenase 1A1 (Homo sapiens) (UniProt P00352). In words: Extended Characterization of HPGD Inhibitors: Counterscreen Against ALDH1A1. The note with it: recombinant ALDH1A1, NADH fluorescence, propionaldehyde/NAD+. The text has this: The central role of HPGD is to inactivate prostaglandins such as prostaglandin E2 (PGE2) or prostaglandin D2 (PGD2). These prostaglandins are involved in a number of processes, including inflammation, differentiation, and cellular signaling, which makes HPGD an important target for pharmacological intervention. Aldehyde dehydrogenase 1 family, member A1 (ALDH1A1) catalyzes the NAD+ dependent oxidation of a variety of endogenous and exogenous aldehydes to the corresponding carboxylic acids. The enzyme is the critical step in the metabolic activation of retinoic acid, which plays an essential role as a nuclear receptor ligand. […] ALDH1A1 shares some homology with HPGD, and it served as a suitable anti-target of HPGD to determine chemical probe selectivity. The assay system is similar to the HPGD primary screening protocol. Inhibition of ALDH1A1 activity was screened by utilizing propionaldehyde as an electron donor and NAD+ as an electron acceptor/cofactor. An increase in the fluorescence intensity due to conversion of NAD+ to NADH was used to measure the enzyme activity. NIH Chemical Genomics Center [NCGC] NIH Molecular Libraries Probe Centers Network [MLPCN] MLPCN Grant: MH084681 Assay Submitter (PI): Structural Genomics Consortium
3 uL of enzyme (final concentration 50 nM) or buffer were dispensed into a 1,536-well solid-bottom black plate (Greiner Bio One, Monroe, NC) followed by pin-tool transfer (23 nL) of compound (final concentration range 324 pM to 57.2 uM) and control (Bay 11-7085 (CID-5353432), final concentration range 1.31 nM to 2.86 uM). Samples were incubated (RT, protected from light) for 15 minutes followed by a 1 uL substrate addition of NAD+ and Propionaldehyde (final concentrations of 1 mM and 80 uM, respectively). Plates were centrifuged at 1,000 rpm for 15 seconds, then read in kinetic mode on a ViewLux High-throughput CCD imager (Perkin-Elmer) equipped with standard UV fluorescence optics (340 nm excitation, 450 nm emission) for 10 minutes at 5 minute intervals. Data were normalized (Read […] - Read 10 min) against no-enzyme (positive) and enzyme-containing (neutral) wells.
(A counterscreen serves to expose hits that act by an unwanted route or on another target.)
As to `COc1ccnc(NC(=S)N2CCN(c3ncc(C(F)(F)F)cc3Cl)CC2)c1`, the Potency is 1.92 µM (active).
To `COc1cccc(NC(=S)N2CCN(c3ccc(Cl)cc3Cl)CC2)n1` belongs 1.08 µM (active); to `Cc1cc(C)nc(NC(=S)N2CCN(c3ccc(Cl)cc3C(F)(F)F)CC2)c1`, 7.64 µM (active).
As to `COc1cccc(NC(=S)N2CCN(c3ccccc3C(F)(F)F)CC2)n1`, the Potency is 2.15 µM (active).
On to `Cc1ccc(N2CCN(C(=S)Nc3cc(C)ccn3)CC2)cc1`, for which the Potency is 3.83 µM (active).
With `Cc1cc(C)nc(NC(=S)N2CCN(c3cccc(C(F)(F)F)c3)CC2)c1`, the Potency was 15.2 µM (active).
For the compound `Cc1cc(C)nc(NC(=S)N2CCN(c3ccc4nonc4c3)CC2)c1`, the Potency was 12.1 µM (active).
As for `Cc1cc(C)nc(NC(=S)N2CCN(c3ccc(Cl)cc3F)CC2)c1`, the figure is 4.82 µM (active); as for `Cc1cc(C)nc(NC(=S)N2CCN(c3cccc(C#N)c3)CC2)c1`, 3.83 µM (active).
`FC(F)(F)c1cccc(N2CCN(C(=S)Nc3ccncc3)CC2)c1`: the Potency is 27.1 µM (active).
